We go through 9 compounds from publication PMC5540273 (PLoS ONE, 2017).

Holding throughout (conditions): concentration: 1 μM,replicates: in singlicate; n = 1
In experiment [1] the test system is T1, MEK5.
T1 construct: gene MAP2K5

Experiment [2] deals with T2, MEK6.
T2 construct: gene MAP2K6

The test system of experiment [3] is MELK.
Experiment [4] deals with MERTK.
The test system of experiment [5] is MET.
The test system of experiment [6] is T3, MINK.
T3 construct: gene MINK1

The subject of experiment [7] is MKK7.
Experiment [8] has as its system MKNK1.
Experiment [9] relates to MKNK2.
Experiment [10] relates to T4, MLCK.
T4 construct: gene MYLK3

Experiment [11] deals with T5, MLK1.
T5 construct: gene MAP3K9

The subject of experiment [12] is MLK2.
Experiment [13] deals with MLK3.
Experiment [14] relates to MRCKA.
Experiment [15] concerns T6, MRCKB.
T6 construct: gene CDC42BPB

Experiment [16] concerns MST1R.
In experiment [17] the test system is T7, MST1.
T7 construct: gene STK4

In experiment [18] the test system is T8, MST2.
T8 construct: gene STK3

Experiment [19] has as its system T9, MST3.
T9 construct: gene STK24

Experiment [20] relates to MST4.
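Further: KINOMEscan kinase panel screen.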

For `O=C(NOCC1CC1)c1cc(Br)c(F)c(F)c1Nc1ccc(I)cc1Cl`, the “%Inh” value is listed as 20% in [1]; 0% in experiment [2]; 0% in [3]; 0% in experiment [4]; 0% in experiment [5]; 9% in experiment [6]. Also, the “%Inh” value in experiment [7] is listed as 0%; in experiment [8], 10%; in [9], 5%; in experiment [10], 0%; in [11], 0%; in [12], 0%. For the same compound, the “%Inh” value was 0% in experiment [13]; 0% in [14]; 0% in experiment [15]; 31% in experiment [16]; 3% in experiment [17]; 6% in experiment [18]. Besides, the “%Inh” value in experiment [19] stood at 18%; in experiment [20] it was 0%.

In the case of `Cn1ccc2ncnc(Oc3ccc(NC(=O)Nc4ccnc(C(F)(F)F)c4)c(Cl)c3)c21`, the “%Inh” value in experiment [1] is given as 9%; in [2], 0%; in experiment [3], 0%; in [4], 23%; in experiment [5], 2%; in experiment [6], 0%. Moreover, the “%Inh” value in experiment [7] worked out at 0%; in experiment [8], 0%; in experiment [9] it was 0%; in experiment [10] it was 0%; in experiment [11], 8%; in experiment [12] it was 0%. For the same compound, the “%Inh” value in experiment [13] was determined as 0%; in [14], 0%; in experiment [15], 0%; in experiment [16] it was 32%; in [17], 83%; in experiment [18], 0%. Moreover, the results for the “%Inh” value in [19] and in experiment [20] were 9% and 0%, respectively.

Consider `C[C@@H]1CNc2c(sc3ccc4nc(-c5ccncc5)ccc4c23)C(=O)N1`, for which the “%Inh” value in experiment [1] came to 33%; in experiment [2], 0%; in [3], 0%; in experiment [4] it was 100%; in experiment [5], 50%; in experiment [6], 28%. The “%Inh” value in experiment [7] turned out to be 0%; in experiment [8], 0%; in experiment [9] it was 21%; in experiment [10], 54%; in experiment [11], 2%; in [12], 0%. Also, the “%Inh” value in experiment [13] was determined as 4%; in [14], 0%; in [15], 9%; in experiment [16], 18%; in [17], 2%; in experiment [18], 6%. The “%Inh” value amounted to 10% in experiment [19] and 0% in experiment [20].

Consider `Cc1ccn2nc(-c3ccc(F)cc3)c(-c3ccncc3)c2c1.Cl` [GW457859], for which the “%Inh” value in [1] turned out to be 7%; in [2], 2%; in experiment [3], 7%; in experiment [4], 24%; in [5] it was 0%; in experiment [6], 67%. Besides, the “%Inh” value in experiment [7] stood at 0%; in experiment [8], 6%; in experiment [9], 0%; in experiment [10], 2%; in [11] it was 0%; in [12], 0%. Besides, the “%Inh” value worked out at 0% in [13]; 24% in [14]; 3% in [15]; 36% in [16]; 0% in experiment [17]; 0% in experiment [18]. The “%Inh” value amounted to 14% in [19] and 0% in [20].

As for `NC(=O)Nc1sc(-c2ccc(F)cc2)cc1C(N)=O` [GW789449], the “%Inh” value amounted to 89% in experiment [1]; 21% in [2]; 12% in experiment [3]; 10% in experiment [4]; 12% in experiment [5]; 60% in experiment [6]. In addition, the “%Inh” value is 0% in experiment [7]; 8% in experiment [8]; 0% in experiment [9]; 0% in experiment [10]; 39% in experiment [11]; 25% in experiment [12]. Moreover, the “%Inh” value in experiment [13] is reported as 35%; in experiment [14], 0%; in experiment [15], 0%; in experiment [16] it was 0%; in [17], 37%; in experiment [18] it was 49%. Moreover, the results for the “%Inh” value in [19] and in experiment [20] were 21% and 25%, respectively.

`CCn1c(-c2nonc2N)nc2cncc(Br)c21` [SB-738004]: the “%Inh” value in experiment [1] is given as 74%; in [2], 10%; in [3] it was 35%; in experiment [4] it was 0%; in [5], 0%; in [6] it was 29%. Besides, the “%Inh” value in [7] turned out to be 22%; in experiment [8], 10%; in [9], 81%; in experiment [10] it was 28%; in experiment [11] it was 0%; in experiment [12], 0%. Further, the “%Inh” value in experiment [13] was determined as 12%; in [14] it was 11%; in experiment [15], 0%; in experiment [16], 19%; in experiment [17] it was 0%; in [18] it was 6%. The “%Inh” value in experiment [19] was 19%; in experiment [20], 0%.

`CNC(=O)c1ccccc1Nc1nc(Nc2cccc(CS(C)(=O)=O)c2)ncc1C.O=CO` [GSK1520489]: the “%Inh” value in experiment [1] is recorded as 99.9%; in [2], 39%; in [3], 94.6%; in experiment [4] it was 100%; in experiment [5], 97.3%; in [6], 58%. The “%Inh” value in [7] was determined as 0%; in [8] it was 0%; in experiment [9] it was 50%; in experiment [10], 41%; in experiment [11], 97.5%; in [12], 80%. The “%Inh” value in [13] was found to be 72%; in experiment [14], 2%; in experiment [15], 4%; in [16], 93.4%; in experiment [17], 80%; in [18], 49%. The “%Inh” value in experiment [19] is 34%; in [20] it was 54%.

On to `CCCC(=O)Nc1n[nH]c2ncccc12` [SB-601436], for which the “%Inh” value turned out to be 0% in [1]; 0% in [2]; 0% in [3]; 5% in experiment [4]; 0% in experiment [5]; 0% in experiment [6]. For the same compound, the “%Inh” value in [7] was 0%; in experiment [8], 0%; in experiment [9], 11%; in experiment [10], 0%; in [11], 0%; in [12], 0%. The “%Inh” value in experiment [13] was 1%; in experiment [14] it was 0%; in [15], 0%; in experiment [16], 12%; in experiment [17], 0%; in [18], 0%. In addition, the “%Inh” value in experiment [19] and in experiment [20] was 0% in each case.

Take `Cn1ccc2ncnc(Oc3ccc(NC(=O)Nc4cncc(C(F)(F)F)c4)c(Cl)c3)c21`: the “%Inh” value in experiment [1] is on record as 22%; in [2] it was 0%; in experiment [3] it was 0%; in experiment [4] it was 81%; in experiment [5], 12%; in experiment [6], 0%. Also, the “%Inh” value in [7], in experiment [8], in experiment [9], in experiment [10], in experiment [11] and in experiment [12] was 0% throughout. In addition, the “%Inh” value in experiment [13], in experiment [14], in experiment [15], in [16], in experiment [17] and in experiment [18] was 0% each time. Besides, the “%Inh” value in experiment [19] and in experiment [20] was 0% throughout.
